Results as given in PubChem BioAssay.
The source made the active and inactive calls. No rule for the calls is given here.

target: Pantothenate synthetase (Mycobacterium tuberculosis (strain ATCC 25618 / H37Rv)) (UniProt P9WIL5); assay: Recombinant Mtb pantothenate synthetase (PanC) inhibitors, coupled enzyme, confirmatory (AID 375); settings: coupled enzyme assay; at 10 µM, stronger effect = higher value;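 also: 0% = full reaction with vehicle and 100% = no enzyme background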
Sequence (P9WIL5 whole entry, looked up): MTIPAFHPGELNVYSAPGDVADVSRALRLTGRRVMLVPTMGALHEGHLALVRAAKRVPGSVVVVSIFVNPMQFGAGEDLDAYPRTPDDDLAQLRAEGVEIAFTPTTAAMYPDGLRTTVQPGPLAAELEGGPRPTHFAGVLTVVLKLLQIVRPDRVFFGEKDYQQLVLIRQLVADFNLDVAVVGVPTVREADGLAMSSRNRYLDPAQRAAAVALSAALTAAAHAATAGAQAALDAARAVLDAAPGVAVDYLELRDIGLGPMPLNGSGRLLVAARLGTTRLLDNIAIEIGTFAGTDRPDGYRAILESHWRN

SMILES	inhibition
CCC1Oc2ccccc2N(CC(=O)Nc2ccc(OC)cc2OC)C1=O (stereo not given)	0% (inactive)
CCCCn1c(SCC(=O)Nc2cc(C)on2)nnc1-c1cccnc1	0% (inactive)
COC(=O)C1=C(C)NC(C)=C(C(=O)OC)C1c1cc2cc(C)ccc2[nH]c1=O	3% (inactive)
O=C(CCn1c(=O)oc2ccccc21)NCCN1CCOCC1	4% (inactive)
Cn1cccc1Cc1nnc(SCC(=O)Nc2ccccc2F)n1-c1ccc(F)cc1	0% (inactive)
COc1cccc(C2C(C(N)=O)=C(C)Nc3nc(CCCO)nn32)c1OC (stereo not given)	3% (inactive)
CCOc1ccc(CNC(=O)C2CCCN(S(C)(=O)=O)C2)cc1OC (stereo not given)	0% (inactive)
Cc1cc(C)cc(-n2nnc(C(=O)NCc3ccc4c(c3)OCO4)c2N)c1	0% (inactive)
COc1ccc2[nH]c(=O)c(CN(C(=O)c3ccncc3)C(C)C)cc2c1	0% (inactive)
O=C1CC(c2ccccc2)Cc2nc(N3CCc4ccccc43)ncc21 (stereo not given)	1% (inactive)
CCN(CC)S(=O)(=O)c1ccc(S(=O)(=O)N(Cc2ccccn2)Cc2ccco2)cc1	11% (inactive)
CCCCCC1NC(=O)NC1CCCCCC(=O)O (stereo not given)	0% (inactive)
O=C(CCCC(=O)OCC(=O)NC1CCCC1)Nc1ccccn1	4% (inactive)
COc1cc(OC)c2c(c1)OC(c1ccc(OC)c(OC)c1)C(O)C2=O (stereo not given)	1% (inactive)
Cc1cc(NC(=O)c2ccc(Cl)cc2)no1	0% (inactive)
O=C(CN1C(=O)CC(c2ccco2)Sc2ccccc21)Nc1ccccc1F (stereo not given)	0% (inactive)
CCOC(=O)N1CCN(S(=O)(=O)c2cc(Cl)c(OC)cc2Cl)CC1	0% (inactive)
COC1=CC(=O)CC(C)C12Oc1c(Cl)c(OC)cc(OC)c1C2=O (stereo not given)	0% (inactive)
COc1ccc(NC(=O)CC2Oc3ccccc3NC2=O)cc1 (stereo not given)	0% (inactive)
CCOC(=O)C1CCCN(c2cc(=O)n(Cc3ccc(F)cc3)c(=O)[nH]2)C1 (stereo not given)	2% (inactive)

SMILES	inhibition
CCOC(=O)C1=C(C)N=C2SCCC(=O)N2C1c1cc(Br)ccc1OC (stereo not given)	5% (inactive)
O=C(NCC1CCCO1)c1ccc(C(=O)NCC2CCCO2)cc1 (stereo not given)	0% (inactive)
Cc1cc(C)n2nc(C(=O)NCc3ccco3)nc2n1	3% (inactive)
COc1ccc2c(C(F)(F)F)cc(=O)oc2c1C	1% (inactive)
Cc1ncc(CO)c2c1OC(C)(C)OC2	0% (inactive)
Cc1nc(N2CCC(C)CC2)c2c(C)c(C(=O)O)sc2n1	0% (inactive)
CCN(Cc1ccccc1)C(c1ccncc1)c1nnnn1C(C)(C)C (stereo not given)	0% (inactive)
CCSc1nnc(NC(=O)C2CCCN(S(=O)(=O)c3cnc[nH]3)C2)s1 (stereo not given)	7% (inactive)
COC(=O)C(O)(CC(=O)c1ccc(OC)cc1)C(F)(F)F (stereo not given)	0% (inactive)
COc1cc(C)nc(NS(=O)(=O)c2ccc(C)cc2)n1	5% (inactive)
CO[C@H]1C[C@@H]2CC[C@@H](C)[C@@](O)(O2)C(=O)C(=O)N2CCCC[C@H]2C(=O)O[C@H]([C@H](C)C[C@@H]2CC[C@@H](O)[C@H](OC)C2)CC(=O)[C@H](C)C=C(C)[C@@H](O)[C@@H](OC)C(=O)[C@H](C)C[C@H](C)C=CC=CC=C1C	0% (inactive)
O=C(O)c1cc2cc(F)ccc2[nH]1	2% (inactive)
COc1ccc(-c2nnc3ccc(SC(C(C)=O)C(C)=O)nn23)cc1OC	2% (inactive)
CCCNS(=O)(=O)c1ccc(C(=O)NCC2CCCO2)cc1 (stereo not given)	0% (inactive)
COc1ccc(-n2c(=O)c3c4c(sc3n3c(C)nnc23)CCCC4)cc1	3% (inactive)
CCN(CC)C(=O)c1ccc(CS(=O)(=O)c2ccc(OC)cc2)o1	1% (inactive)
Cc1ccc(S(=O)(=O)NCCNC(=O)C2CCCNC2=O)cc1 (stereo not given)	6% (inactive)
COC(=O)c1nnn(-c2ccccc2)c1N	4% (inactive)
O=C(CCn1nc(-c2ccc(Cl)cc2)ccc1=O)N1CCN(c2ccccn2)CC1	7% (inactive)
CCOc1ccc(C2C(C(=O)OC)=CN(CCOC)C=C2C(=O)OC)cc1	4% (inactive)
